Results published in ChEMBL document CHEMBL1961873, “Compounds: GSK PKIS; Assays: Nanosyn kinase panel” (2012).

Key:
[1] = target: T1, Ephrin type-B receptor 2 (Homo sapiens) (UniProt P29323); conditions: at 1 µM
T1 sequence (whole entry): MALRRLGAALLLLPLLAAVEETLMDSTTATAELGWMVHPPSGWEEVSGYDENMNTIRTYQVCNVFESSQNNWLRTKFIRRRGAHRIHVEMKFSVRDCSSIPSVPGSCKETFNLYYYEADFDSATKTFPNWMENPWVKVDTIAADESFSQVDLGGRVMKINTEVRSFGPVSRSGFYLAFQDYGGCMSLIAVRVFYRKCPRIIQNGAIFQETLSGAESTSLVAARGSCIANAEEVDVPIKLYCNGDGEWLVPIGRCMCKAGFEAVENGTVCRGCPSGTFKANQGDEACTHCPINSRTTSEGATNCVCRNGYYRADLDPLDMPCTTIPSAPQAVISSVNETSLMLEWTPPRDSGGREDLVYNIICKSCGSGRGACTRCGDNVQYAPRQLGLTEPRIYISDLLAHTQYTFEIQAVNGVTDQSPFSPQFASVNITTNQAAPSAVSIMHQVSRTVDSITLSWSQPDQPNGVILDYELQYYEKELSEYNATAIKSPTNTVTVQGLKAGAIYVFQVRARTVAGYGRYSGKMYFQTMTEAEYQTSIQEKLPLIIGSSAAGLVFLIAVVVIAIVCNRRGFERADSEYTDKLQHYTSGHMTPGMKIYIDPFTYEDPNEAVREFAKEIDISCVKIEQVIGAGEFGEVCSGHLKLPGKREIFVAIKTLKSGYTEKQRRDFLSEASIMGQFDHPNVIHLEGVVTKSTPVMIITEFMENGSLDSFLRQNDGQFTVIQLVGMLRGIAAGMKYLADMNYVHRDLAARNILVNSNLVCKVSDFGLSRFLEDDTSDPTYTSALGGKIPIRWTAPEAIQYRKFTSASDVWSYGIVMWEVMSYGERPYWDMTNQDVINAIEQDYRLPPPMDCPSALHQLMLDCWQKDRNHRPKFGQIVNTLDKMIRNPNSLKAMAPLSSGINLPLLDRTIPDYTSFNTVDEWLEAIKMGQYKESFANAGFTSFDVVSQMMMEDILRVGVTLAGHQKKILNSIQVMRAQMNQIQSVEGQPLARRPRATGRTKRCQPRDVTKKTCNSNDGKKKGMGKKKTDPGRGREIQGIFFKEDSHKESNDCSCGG

[2] = target: T2, Ephrin type-B receptor 3 (Homo sapiens) (UniProt P54753); conditions: at 0.1 µM
T2 sequence (whole entry): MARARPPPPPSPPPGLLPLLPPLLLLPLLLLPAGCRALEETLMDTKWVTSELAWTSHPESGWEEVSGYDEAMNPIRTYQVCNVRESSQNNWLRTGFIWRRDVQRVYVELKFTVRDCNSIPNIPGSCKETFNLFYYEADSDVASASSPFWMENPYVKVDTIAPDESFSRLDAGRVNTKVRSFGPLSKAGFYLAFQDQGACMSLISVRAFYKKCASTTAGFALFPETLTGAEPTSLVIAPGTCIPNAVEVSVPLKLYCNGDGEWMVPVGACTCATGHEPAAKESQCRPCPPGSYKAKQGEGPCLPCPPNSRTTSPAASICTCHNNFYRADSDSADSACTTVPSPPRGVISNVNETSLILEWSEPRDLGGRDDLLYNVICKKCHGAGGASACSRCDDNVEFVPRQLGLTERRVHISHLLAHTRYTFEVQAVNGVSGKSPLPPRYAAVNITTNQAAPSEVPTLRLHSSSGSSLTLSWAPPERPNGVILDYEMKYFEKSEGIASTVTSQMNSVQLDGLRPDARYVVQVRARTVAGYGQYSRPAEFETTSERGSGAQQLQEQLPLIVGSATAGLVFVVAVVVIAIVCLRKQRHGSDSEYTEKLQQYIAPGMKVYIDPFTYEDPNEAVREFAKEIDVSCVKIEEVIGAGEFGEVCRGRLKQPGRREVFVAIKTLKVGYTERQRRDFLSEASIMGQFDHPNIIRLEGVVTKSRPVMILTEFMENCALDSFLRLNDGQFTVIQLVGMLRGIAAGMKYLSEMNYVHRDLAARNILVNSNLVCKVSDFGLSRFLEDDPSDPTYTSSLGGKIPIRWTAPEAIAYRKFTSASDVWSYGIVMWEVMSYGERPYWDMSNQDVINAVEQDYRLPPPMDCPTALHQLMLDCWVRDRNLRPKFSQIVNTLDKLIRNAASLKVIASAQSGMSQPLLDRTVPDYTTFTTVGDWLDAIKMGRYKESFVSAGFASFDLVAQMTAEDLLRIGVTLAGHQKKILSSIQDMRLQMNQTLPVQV

[3] = target: T2, Ephrin type-B receptor 3 (Homo sapiens); conditions: at 1 µM
[4] = target: T3, Ephrin type-B receptor 4 (Homo sapiens) (UniProt P54760); conditions: at 0.1 µM
T3 sequence (whole entry): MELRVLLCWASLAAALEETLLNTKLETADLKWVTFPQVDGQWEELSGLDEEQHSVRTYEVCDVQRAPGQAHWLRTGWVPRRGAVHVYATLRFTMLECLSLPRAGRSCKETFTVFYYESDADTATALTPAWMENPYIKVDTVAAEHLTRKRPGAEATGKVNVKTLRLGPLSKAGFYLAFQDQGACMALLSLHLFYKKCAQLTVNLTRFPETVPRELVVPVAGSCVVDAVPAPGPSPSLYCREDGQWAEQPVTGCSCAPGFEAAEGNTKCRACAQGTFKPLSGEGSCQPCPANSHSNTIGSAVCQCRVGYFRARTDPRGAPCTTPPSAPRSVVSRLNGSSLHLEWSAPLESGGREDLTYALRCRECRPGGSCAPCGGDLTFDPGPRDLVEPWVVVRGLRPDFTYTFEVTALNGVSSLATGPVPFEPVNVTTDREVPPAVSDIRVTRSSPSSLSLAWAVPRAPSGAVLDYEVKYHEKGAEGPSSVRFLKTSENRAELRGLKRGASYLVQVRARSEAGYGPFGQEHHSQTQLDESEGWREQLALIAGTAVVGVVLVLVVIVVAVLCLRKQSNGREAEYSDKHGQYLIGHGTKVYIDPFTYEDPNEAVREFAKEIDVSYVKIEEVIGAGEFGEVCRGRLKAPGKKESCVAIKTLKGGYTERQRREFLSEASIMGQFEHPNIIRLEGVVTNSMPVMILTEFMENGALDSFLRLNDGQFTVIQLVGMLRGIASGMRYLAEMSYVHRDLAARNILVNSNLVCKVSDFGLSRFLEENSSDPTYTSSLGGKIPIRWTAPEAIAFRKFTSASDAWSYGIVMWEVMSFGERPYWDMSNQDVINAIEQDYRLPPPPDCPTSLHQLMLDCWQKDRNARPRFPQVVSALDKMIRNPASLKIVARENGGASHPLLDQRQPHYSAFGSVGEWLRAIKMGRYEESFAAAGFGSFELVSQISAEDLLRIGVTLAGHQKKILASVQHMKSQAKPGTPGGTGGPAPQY

[5] = target: T3, Ephrin type-B receptor 4 (Homo sapiens); conditions: at 1 µM
[6] = target: Receptor tyrosine-protein kinase erbB-2 (Homo sapiens) (UniProt P04626); conditions: at 0.1 µM
Chain of Receptor tyrosine-protein kinase erbB-2 (Homo sapiens) (P04626 whole entry): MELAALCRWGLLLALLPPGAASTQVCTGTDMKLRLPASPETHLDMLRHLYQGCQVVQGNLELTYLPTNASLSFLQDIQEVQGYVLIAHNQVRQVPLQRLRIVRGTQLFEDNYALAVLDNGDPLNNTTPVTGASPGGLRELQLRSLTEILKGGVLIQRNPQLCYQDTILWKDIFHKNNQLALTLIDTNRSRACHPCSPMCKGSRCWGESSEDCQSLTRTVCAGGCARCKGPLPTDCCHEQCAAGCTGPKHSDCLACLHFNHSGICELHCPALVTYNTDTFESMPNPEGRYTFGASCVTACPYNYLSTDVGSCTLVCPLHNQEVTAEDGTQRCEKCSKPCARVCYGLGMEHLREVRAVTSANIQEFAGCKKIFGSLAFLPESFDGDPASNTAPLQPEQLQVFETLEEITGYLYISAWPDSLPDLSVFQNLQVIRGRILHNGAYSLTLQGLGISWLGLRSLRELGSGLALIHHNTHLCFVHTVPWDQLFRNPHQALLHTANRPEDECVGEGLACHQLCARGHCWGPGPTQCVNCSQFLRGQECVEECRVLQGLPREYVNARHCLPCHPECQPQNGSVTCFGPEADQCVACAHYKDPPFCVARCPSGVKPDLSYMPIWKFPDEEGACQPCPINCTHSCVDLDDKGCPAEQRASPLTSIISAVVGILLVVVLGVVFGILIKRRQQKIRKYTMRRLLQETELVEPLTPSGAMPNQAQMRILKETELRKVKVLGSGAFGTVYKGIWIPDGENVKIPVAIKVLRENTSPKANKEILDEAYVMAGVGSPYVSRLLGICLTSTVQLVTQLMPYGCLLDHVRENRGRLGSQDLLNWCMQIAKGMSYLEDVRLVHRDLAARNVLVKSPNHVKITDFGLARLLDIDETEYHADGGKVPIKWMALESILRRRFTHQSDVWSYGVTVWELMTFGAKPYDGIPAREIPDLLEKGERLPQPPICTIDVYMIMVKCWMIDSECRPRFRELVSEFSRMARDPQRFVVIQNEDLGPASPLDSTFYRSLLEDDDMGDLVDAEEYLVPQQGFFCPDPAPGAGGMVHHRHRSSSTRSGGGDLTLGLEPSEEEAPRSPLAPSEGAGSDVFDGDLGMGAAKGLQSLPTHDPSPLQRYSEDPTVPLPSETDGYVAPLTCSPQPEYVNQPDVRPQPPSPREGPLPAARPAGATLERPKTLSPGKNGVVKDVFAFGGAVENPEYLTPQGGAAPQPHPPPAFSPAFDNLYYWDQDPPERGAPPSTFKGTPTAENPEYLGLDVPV

[7] = target: Receptor tyrosine-protein kinase erbB-2 (Homo sapiens) (UniProt P04626); conditions: at 1 µM
[8] = target: Receptor tyrosine-protein kinase erbB-4 (Homo sapiens) (UniProt Q15303); conditions: at 0.1 µM
Chain of Receptor tyrosine-protein kinase erbB-4 (Homo sapiens) (Q15303 whole entry): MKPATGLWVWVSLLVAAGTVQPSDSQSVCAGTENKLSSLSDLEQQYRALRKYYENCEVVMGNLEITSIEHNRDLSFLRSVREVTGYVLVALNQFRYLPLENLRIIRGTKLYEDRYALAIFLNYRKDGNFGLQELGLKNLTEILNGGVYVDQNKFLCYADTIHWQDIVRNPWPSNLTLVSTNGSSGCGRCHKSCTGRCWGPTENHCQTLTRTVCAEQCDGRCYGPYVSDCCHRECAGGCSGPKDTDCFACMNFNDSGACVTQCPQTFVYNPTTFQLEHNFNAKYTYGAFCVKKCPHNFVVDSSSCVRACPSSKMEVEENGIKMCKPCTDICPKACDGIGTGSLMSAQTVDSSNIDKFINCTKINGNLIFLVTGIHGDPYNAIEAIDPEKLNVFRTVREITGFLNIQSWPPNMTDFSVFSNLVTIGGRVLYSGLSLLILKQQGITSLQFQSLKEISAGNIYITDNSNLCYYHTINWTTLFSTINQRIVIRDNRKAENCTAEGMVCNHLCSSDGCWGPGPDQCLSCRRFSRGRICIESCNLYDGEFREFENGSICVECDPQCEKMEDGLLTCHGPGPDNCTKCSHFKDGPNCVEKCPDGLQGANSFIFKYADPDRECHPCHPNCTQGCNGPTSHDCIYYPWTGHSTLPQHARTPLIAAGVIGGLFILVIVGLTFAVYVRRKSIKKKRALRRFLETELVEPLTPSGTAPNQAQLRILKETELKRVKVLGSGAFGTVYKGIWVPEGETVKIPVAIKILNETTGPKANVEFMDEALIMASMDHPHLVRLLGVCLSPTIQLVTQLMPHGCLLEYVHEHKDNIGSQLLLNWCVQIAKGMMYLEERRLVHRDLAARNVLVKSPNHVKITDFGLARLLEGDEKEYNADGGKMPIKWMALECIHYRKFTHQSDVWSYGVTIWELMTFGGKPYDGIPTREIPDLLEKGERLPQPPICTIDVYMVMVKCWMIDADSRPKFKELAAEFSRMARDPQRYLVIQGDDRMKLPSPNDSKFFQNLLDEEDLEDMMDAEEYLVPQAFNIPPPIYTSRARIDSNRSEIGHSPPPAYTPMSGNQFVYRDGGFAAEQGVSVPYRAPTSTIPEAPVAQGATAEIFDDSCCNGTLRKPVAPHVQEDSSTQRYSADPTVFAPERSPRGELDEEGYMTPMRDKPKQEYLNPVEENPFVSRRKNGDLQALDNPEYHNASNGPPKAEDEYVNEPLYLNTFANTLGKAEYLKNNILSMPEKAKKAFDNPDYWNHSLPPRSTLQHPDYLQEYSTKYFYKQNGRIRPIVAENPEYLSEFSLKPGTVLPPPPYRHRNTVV

[9] = target: Receptor tyrosine-protein kinase erbB-4 (Homo sapiens) (UniProt Q15303); conditions: at 1 µM
[10] = target: Tyrosine-protein kinase Fer (Homo sapiens) (UniProt P16591); conditions: at 0.1 µM
Chain of Tyrosine-protein kinase Fer (Homo sapiens) (P16591 whole entry, looked up): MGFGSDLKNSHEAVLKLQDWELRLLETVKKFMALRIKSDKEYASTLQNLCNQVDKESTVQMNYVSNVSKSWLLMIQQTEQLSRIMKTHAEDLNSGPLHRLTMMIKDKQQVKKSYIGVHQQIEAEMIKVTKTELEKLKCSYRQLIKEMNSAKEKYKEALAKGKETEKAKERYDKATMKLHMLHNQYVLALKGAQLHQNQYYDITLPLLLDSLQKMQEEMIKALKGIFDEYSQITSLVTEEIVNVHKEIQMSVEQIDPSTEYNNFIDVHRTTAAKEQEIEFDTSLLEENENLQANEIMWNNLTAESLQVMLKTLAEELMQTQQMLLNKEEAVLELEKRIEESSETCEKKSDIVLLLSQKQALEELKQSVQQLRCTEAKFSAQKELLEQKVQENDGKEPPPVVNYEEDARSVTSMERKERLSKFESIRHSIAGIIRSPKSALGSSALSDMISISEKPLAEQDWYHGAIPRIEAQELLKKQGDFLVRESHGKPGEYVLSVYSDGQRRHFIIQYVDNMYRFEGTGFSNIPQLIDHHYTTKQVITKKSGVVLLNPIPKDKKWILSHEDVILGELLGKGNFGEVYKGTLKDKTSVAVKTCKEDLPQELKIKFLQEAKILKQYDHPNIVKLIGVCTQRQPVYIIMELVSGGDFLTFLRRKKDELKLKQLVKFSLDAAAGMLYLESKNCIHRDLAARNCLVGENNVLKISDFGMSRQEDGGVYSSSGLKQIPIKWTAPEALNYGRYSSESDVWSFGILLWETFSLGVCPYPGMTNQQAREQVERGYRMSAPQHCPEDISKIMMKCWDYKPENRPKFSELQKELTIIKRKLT

[11] = target: Tyrosine-protein kinase Fer (Homo sapiens) (UniProt P16591); conditions: at 1 µM
[12] = target: Tyrosine-protein kinase Fes/Fps (Homo sapiens) (UniProt P07332); conditions: at 0.1 µM
Chain of Tyrosine-protein kinase Fes/Fps (Homo sapiens) (P07332 whole entry): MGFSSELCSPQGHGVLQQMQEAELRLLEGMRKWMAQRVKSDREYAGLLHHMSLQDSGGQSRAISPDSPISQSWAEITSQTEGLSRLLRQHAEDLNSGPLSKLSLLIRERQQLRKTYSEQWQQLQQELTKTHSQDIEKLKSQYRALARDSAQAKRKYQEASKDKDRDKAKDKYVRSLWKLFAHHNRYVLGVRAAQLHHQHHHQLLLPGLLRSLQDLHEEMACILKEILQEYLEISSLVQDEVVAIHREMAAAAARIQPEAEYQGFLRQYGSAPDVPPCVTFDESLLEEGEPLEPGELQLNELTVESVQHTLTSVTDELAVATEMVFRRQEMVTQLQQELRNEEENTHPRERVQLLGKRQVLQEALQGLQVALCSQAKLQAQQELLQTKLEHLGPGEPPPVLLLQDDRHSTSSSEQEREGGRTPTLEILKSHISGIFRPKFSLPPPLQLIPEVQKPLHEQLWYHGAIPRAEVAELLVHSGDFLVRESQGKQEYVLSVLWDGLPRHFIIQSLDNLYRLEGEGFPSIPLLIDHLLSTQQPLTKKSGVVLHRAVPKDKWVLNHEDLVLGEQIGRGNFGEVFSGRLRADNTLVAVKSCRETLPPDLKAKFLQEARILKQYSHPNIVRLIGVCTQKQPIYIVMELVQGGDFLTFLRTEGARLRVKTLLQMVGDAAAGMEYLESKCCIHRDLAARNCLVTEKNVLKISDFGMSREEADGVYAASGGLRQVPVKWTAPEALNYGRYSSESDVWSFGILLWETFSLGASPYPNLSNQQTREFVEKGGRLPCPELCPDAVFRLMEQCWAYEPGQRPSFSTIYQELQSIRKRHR

[13] = target: Tyrosine-protein kinase Fes/Fps (Homo sapiens) (UniProt P07332); conditions: at 1 µM
[14] = target: Fibroblast growth factor receptor 1 (Homo sapiens) (UniProt P11362); conditions: at 0.1 µM
[15] = target: Fibroblast growth factor receptor 1 (Homo sapiens) (UniProt P11362); conditions: at 1 µM
[16] = target: Fibroblast growth factor receptor 2 (Homo sapiens) (UniProt P21802); conditions: at 0.1 µM
[17] = target: Fibroblast growth factor receptor 2 (Homo sapiens) (UniProt P21802); conditions: at 1 µM
[18] = target: Fibroblast growth factor receptor 3 (Homo sapiens) (UniProt P22607); conditions: at 0.1 µM
Chain of Fibroblast growth factor receptor 3 (Homo sapiens) (P22607 23-806 limits assumed): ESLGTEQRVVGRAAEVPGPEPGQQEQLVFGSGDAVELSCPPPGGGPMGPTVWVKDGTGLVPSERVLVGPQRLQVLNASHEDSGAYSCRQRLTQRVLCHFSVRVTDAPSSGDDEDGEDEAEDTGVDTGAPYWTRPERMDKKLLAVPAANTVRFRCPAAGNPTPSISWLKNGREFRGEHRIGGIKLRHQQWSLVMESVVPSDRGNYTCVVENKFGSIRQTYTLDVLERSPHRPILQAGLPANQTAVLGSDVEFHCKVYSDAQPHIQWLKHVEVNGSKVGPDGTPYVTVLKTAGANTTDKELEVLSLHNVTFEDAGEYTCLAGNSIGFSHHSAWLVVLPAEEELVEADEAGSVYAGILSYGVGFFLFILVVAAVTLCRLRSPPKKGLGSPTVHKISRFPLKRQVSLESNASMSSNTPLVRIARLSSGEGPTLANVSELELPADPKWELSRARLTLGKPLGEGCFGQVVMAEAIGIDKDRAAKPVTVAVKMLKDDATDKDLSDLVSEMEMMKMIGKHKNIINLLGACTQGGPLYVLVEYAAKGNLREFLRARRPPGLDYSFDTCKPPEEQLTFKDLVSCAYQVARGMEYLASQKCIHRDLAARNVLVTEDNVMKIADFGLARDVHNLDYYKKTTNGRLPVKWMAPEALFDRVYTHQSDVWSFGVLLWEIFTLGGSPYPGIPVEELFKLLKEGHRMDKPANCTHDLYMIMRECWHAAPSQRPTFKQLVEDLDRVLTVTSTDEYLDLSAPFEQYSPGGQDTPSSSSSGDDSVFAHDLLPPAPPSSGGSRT

[19] = target: Fibroblast growth factor receptor 3 (Homo sapiens) (UniProt P22607); conditions: at 1 µM
[20] = target: Fibroblast growth factor receptor 4 (Homo sapiens) (UniProt P22455); conditions: at 0.1 µM;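 further: values are mean percent inhibition of FGFR4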

SMILES	inhibition [1] [%]	inhibition [2] [%]	inhibition [3] [%]	inhibition [4] [%]	inhibition [5] [%]	inhibition [6] [%]	inhibition [7] [%]	inhibition [8] [%]	inhibition [9] [%]	inhibition [10] [%]	inhibition [11] [%]	inhibition [12] [%]	inhibition [13] [%]	inhibition [14] [%]	inhibition [15] [%]	inhibition [16] [%]	inhibition [17] [%]	inhibition [18] [%]	inhibition [19] [%]	inhibition [20] [%]
CCn1c(-c2nonc2N)nc2c(C#CC(C)(C)O)nc(CN3CCCC3)cc21	-4.07	2.42	-2.06	1.15	0.96	-1.45	-6.25	3.95	-0.29	-1.64	0.06	-1.26	-0.58	-3.25	-2.63	-0.04	0.42	-2.14	-0.76	-0.75
COc1ccccc1Nc1ncc(-c2ccccc2)o1	10.8	2.82	3.43	1.6	5.33	0.38	6.93	8.18	15.7	4.02	11.2	4.25	3.85	8.72	5.99	6.35	13.7	6.19	13.1	-2.79
CCn1c(-c2nonc2N)nc2cncc(C(=O)N3CC[C@H](N)C3)c21	6.1	6.62	4.88	6.15	2.54	4.24	7.27	13.3	17.8	1.22	3.76	2.6	2.26	0.26	1.87	2.48	4.96	3.72	2.58	-6.25
COc1ccc(COc2ccc(Cc3cnc(N)nc3N)cc2OC)cc1	8.3	-1.18	-4.82	0.94	3.27	-1.55	-2.79	3.15	3.43	2.14	2.33	1.72	2.24	1.78	2.1	1.46	6.83	2.29	0.98	3.95
Fc1cccc(COc2ccc(Nc3ncnc4cc(-c5ccc[nH]5)sc34)cc2Cl)c1	6.05	0.75	-2.49	-1.44	-2.14	0.71	15.2	36.5	68.5	1.94	2.81	1.96	1.5	-1.92	4.48	-1.83	0.05	-1		
N#Cc1c(NC(=O)c2cccc3ccccc23)sc2c1CCCC2	6.91	5.39	3.56	3.79	3.28	1.65	-0.24	6.37	8.55	2.88	1.93	2.2	2.36	0.22	2.06	1.68	4.84	5.84	4.55	-2.84
CCN1CCC(CC(=O)Nc2n[nH]c3nc(-c4cccs4)c(Br)cc23)CC1	1.96	-2.11	-3.61	-1.44	-2.19	-4.26	-1.56	-5.1	-7.08	0.22	2.34	-3.39	-4.54	-3.02	-1.95	-4.3	-0.25	-1.64	-1.77	0.71
CC(=O)Nc1cccc(C#Cc2cncnc2Nc2ccc(OCc3cccc(F)c3)c(Cl)c2)n1	4.49	-4.13	-1.83	-0.8	0.82	1.84	0.35	18.5	62.8	-0.09	4.77	-0.62	-1.06	-3.81	-5.8	-4.24	0.03	-1.4	-2.39	0.06
CCn1c(-c2nonc2N)nc2cncc(C(=O)N3CCNCC3)c21	7.73	3.36	3.77	2.94	3.87	38.2	2.97	9.03	10.6	1.53	0.82	5.22	4.85	7.76	5.74	11.8	7.87	12.3	7.38	4.67
Nc1ncnc2occ(-c3ccc(NC(=O)Nc4cc(C(F)(F)F)cc(C(F)(F)F)c4)cc3)c12	68.2	6.66	27.9	9.24	41.4	-1.28	-3.43	9.75	5.89	1.71	22	1.31	4.84	9.08	43.7	23.3	68.8	10.8	52.8	3.02
Cc1cc(O)cc(C)c1/C=C/c1cncc(-c2nn[nH]n2)c1	61.5	-0.26	5.69	3.89	46.2	1.86	0.56	12.1	36.7	4.18	11.9	2.28	3.8	2.34	3.83	1.54	13.3	3.74	2.92	-9.13
CS(=O)(=O)CCNCc1nc(-c2ccc3ncnc(Nc4ccc(F)c(Cl)c4)c3c2)cs1	22.5	6.15	9.44	1.4	8.6	7.41	34.5	46.6	83.1	1.44	4.88	0.25	-0.06	-5.98	1.65	1.9	5.07	2.17	4.26	2.32
O=C1NC(=O)C(c2cccc(Cl)c2)=C1Nc1ccc(O)c(Cl)c1	-8.35	2.73	-5.14	1.15	-0.03	0.29	-5.89	5.49	6.06	3.79	5.56	0.55	1.14	-2.65	6.97	3.82	32.5	4.37	21.3	-2.1
